# High-throughput results from PubChem.
# Sampled rows, rich in hits. Any-hit rate of the full collection: about 8%.
# TSHR antagonist – Antagonists of the Thyroid Stimulating Hormone Receptor: HTS campaign. activity change, negative = inhibition, % at 11.5 µM. 0.2% of 330,000 active. Thyrotropin receptor (Homo sapiens), P16473. TSHR-expressing cells, TSH-stimulated cAMP HTRF, 2 h; stronger effect = lower value. AID 504810, 2011;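 active = activity change below a set negative limit, meaning inhibition stronger than a set level, cut at about -70% in these data; inconclusive = activity change between two set negative limits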
# Target sequence (P16473 whole entry, looked up): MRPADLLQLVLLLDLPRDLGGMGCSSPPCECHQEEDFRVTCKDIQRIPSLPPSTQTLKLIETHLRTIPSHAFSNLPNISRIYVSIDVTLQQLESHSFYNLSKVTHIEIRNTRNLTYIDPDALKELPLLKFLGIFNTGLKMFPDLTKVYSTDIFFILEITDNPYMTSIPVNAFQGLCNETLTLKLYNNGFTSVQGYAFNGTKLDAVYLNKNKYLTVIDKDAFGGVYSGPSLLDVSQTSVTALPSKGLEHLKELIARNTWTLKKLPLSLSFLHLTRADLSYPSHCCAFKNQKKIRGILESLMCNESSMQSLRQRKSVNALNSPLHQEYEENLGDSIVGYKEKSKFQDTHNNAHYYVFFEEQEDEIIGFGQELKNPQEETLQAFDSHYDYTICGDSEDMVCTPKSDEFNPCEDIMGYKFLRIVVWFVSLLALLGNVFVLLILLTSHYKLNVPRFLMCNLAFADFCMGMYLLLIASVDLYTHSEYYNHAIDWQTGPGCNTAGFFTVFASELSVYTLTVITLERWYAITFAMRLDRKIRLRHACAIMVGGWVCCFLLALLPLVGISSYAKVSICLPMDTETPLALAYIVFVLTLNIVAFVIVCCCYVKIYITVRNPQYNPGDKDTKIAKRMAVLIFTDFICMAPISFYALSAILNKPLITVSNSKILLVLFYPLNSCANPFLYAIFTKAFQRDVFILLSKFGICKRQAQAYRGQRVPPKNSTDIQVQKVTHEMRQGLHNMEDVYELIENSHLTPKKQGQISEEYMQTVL
#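 Competitive HTRF cAMP read-out (cryptate anti-cAMP antibody, cAMP-d2; 30 min, room temperature) in freshly harvested TSHR cells. Compounds added before TSH at EC80 (4nM final), followed by 2 hours' incubation at 37 deg C.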
# RORgamma inh – qHTS for inhibitors of ROR gamma transcriptional activity; Nuclear receptor ROR-gamma (Mus musculus), P51450; Drosophila S2 Gal4-RORgamma UAS-luciferase reporter, 20 h; Potency, µM (doses to about 53.6 µM), inactives show top-dose activity change, negative = inhibition, usual class: inhibitors; 5.4% of 310,000 active; AID 2551, 2010; also: potency is read from the fitted curve at half-maximal effect; nearly all actives have a fitted effect of over 60% in size
#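 Stable Schneider cell line, Gal4 DNA-binding domain fused to ROR gamma, UAS-luciferase. Cmpd 1 hr RT → CuSO4 700 uM final → 20 hr RT → luciferase reagent 10 min → luminescence.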
# ELG1 DNA repair – qHTS screen for small molecules that inhibit ELG1-dependent DNA repair in human embryonic kidney (HEK293T) cells expressing luciferase-tagged ELG1; HEK293T ELG1-luciferase reporter, luminescence, 16 h; DNA damage induced by 5-fluorouridine; 2.3% of 330,000 active; AID 504467, 2011; Potency, µM (doses to about 46.1 µM), for the others: at the highest dose activity change, negative = inhibition, actives largely listed as inhibitors; also: potency is read from the fitted curve at half-maximal effect; nearly all actives have a fitted effect of over 55% in size
#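 5-Fluorouridine DNA damage + compound/DMSO, 2,000 cells/well, 16 h, 37 °C/5% CO2. ONE-Glo, 30 min RT, luminescence. Readout = decrease in reporter signal.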
# Coupling enz – qHTS Assay for Inhibitors of Fructose-1,6-bisphosphate Aldolase from Giardia Lamblia: Coupling assay counterscreen; coupling enzyme system counterscreen, AmpLite Red fluorescence; activity change, negative = inhibition, % at 58.2 µM, hits read low; 0.67% of 290,000 active; AID 2472, 2010; in the data active = activity change below about -30%
#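 Counterscreen lacking aldolase: glyceraldehyde-3-phosphate coupling-enzyme reagent preincubated 10 min at RT with compound (at 57.5 uM final), then substrate/coupling system with AmpLite Red added; fluorescence read at 525/598 nm after 20 min RT.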
# Gal4-VP16 FLuc – VP16 counterscreen qHTS for inhibitors of ROR gamma transcriptional activity; Drosophila S2 Gal4-VP16 UAS-luciferase, luminescence, 20 h; Potency, µM (doses to about 53.6 µM), for the others: at the top dose activity, negative = inhibition, hits mostly inhibitors; 3.5% of 310,000 active; AID 2546, 2010;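 also: Gal4-VP16 expression switched on by copper sulfate through the metallothionein promoter; potency is read from the fitted curve at half-maximal effect; nearly all actives have a fitted effect of over 50% in size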
# * hit, by the source's call; ? = inconclusive; / = no result shown; [ ] = another dose, or the depositor's remark. Unless noted, calls follow the shape of the dose curve; as a rule, active = well fitted curve in the direction sought with a large enough effect; inconclusive = small, poorly fitted or top-dose-only effect, or another doubt; inactive = no such curve, though single readings can be large; an effect the other way counts as inactive or inconclusive. % is scaled to controls: 0 for no effect and ±100 for the full control effect.
SMILES,TSHR antagonist,RORgamma inh,ELG1 DNA repair,Coupling enz,Gal4-VP16 FLuc
C/C(=N\NC(=S)Nc1cc(S(=O)(=O)N2CCOCC2)ccc1Cl)c1ccccc1F,-1.8,1.12µM*,?,0.1,6.31µM*
CC(C)=CCC/C(C)=C/CC/C(C)=C/CC/C(C)=C/CC1=C(C)C(=O)c2ccccc2C1=O,9.7,12.7%,?,-33.7*,-2.1%
Cc1cccnc1NCc1ccc(O)c2ncccc12,-14.2,?,10.9%,3.4,2.82µM*
CN1CCN(c2ccc(NC(=O)c3ccc4ccccc4c3)cc2)CC1,10.0,11.2µM*,?,2.2,?
CCn1c(=O)c(CCC(=O)NCCN2CCOCC2)c(C)c2c(C)nn(-c3ccccc3)c21,24.2,-37.7%,-20.4%,-2.4,-20.4%
Cc1ccc(S(=O)(=O)n2cnc3ccccc32)cc1[N+](=O)[O-],2.1,1.3%,19.1%,1.7,-1.5%
CCOC(=O)c1c(C)cc(O)c(C=O)c1O,/,11.2µM*,/,1.1,?
CC1(C)CC(=O)C2=C(C1)N=C1c3ccccc3C(=O)C1C2c1ccc(Cl)cc1 (stereo unspecified),-1.6,1.1%,?,-13.1,14.8%[0.365 µM]
CCNC(=O)C/C(C)=N/NC(=O)C1CCCCC1,4.0,11.2µM*,16.2%,2.4,?
O=C(CSc1ccc(-c2cccc([N+](=O)[O-])c2)nn1)NC1CCCC1,-2.6,1.78µM*,-3.0%,-2.5,-2.4%
Cc1cc2ccccc2n1CCNC(=O)C(C)Oc1ccccc1 (stereo unspecified),44.0,7.08µM*,?,-13.8,?
O=C(NC1CCCCC1)C1CCCN1C(=O)Nc1ccccc1 (stereo unspecified),-10.7,-20.5%,-1.3%,1.6,-1.4%
Cc1ccc(C(=O)Nc2nnc(SCC(=O)N3CCCc4ccccc43)s2)cc1,-14.0,0.501µM*,?,6.7,1.26µM*
O=C(NC(=S)N1CCCCC1)c1csc([N+](=O)[O-])c1,-3.9,0.355µM*,-11.6%,-0.3,1.12µM*
COC(=O)c1ccc(C)c(NC(=S)NCc2ccc(Cl)cc2)c1,17.9,8.91µM*,1.8%,4.6,14.1µM*
c1ccc2c(c1)ncn2-c1ccc(-c2ccnc(-c3ccncc3)n2)cc1,-35.8,-0.4%,-28.6%,/,-4.1%
CCCn1c(C(O)c2cc(OC)c(OC)c(OC)c2)nc2ccccc21 (stereo unspecified),-4.7,?,1.5%,0.6,?
O=C(CCl)N1CCCC1c1ccc2c(c1)OCCO2 (stereo unspecified),-1.6,4.47µM*,?,-4.9,?
C=CCc1cccc(/C=N/NC(=O)CCC(=O)Nc2ccc(C)cc2)c1O,0.6,1.58µM*,-31.8%,-0.1,?
O=c1c2nncn2c2cc(C(F)(F)F)ccc2n1CCNc1ncc(C(F)(F)F)cc1Cl,-7.9,-9.8%,-4.0%,-3.5,-3.2%
COC(=O)[C@]1(Cc2ccccc2)N[C@H](CN(C)C(=O)c2ccc(C)cc2)[C@@H]2C(=O)N(Cc3ccccc3)C(=O)[C@@H]21,2.4,/,?,/,/
CN(C)c1ccc(/C=N/Nc2nncc3ccccc23)cc1,-6.5,?,?,0.5,?
CCCCC1=CC2=CC(=O)C(C)(OC(=O)CCC(=O)OC)C(=O)C2=CO1 (stereo unspecified),/,13.3%,/,0.1,-0.1%
Cc1nnc(CN(C)C(=O)c2cc(COc3ccc(F)cc3Cl)on2)o1,6.5,8.6%,?,/,4.5%
N#Cc1c(N)oc(-c2ccc3c(c2)OCO3)c1-c1ccc2c(c1)OCO2,4.3,33.7%,3.3%,-38.3*,0.2%
SMILES,TSHR antagonist,RORgamma inh,ELG1 DNA repair,Coupling enz,Gal4-VP16 FLuc
CNc1c(NS(=O)(=O)c2ccc(CC(C)C)cc2)c(=O)oc2ccccc12,5.0,-4.3%,16.8%,-0.3,0.1%
COc1cccc(NC(=S)NN=C2CCC(C(C)(C)C)CC2)c1 (stereo unspecified),-13.5,?,10.4%,0.3,3.0%
Cc1ccc(Cn2nc(C)c(C(=O)NCC(c3cccs3)N3CCOCC3)c2Cl)cc1 (stereo unspecified),/,/,5.62µM*,/,/
Cc1cc(NC(=O)CCS(=O)(=O)c2nc(-c3ccccc3)cc(C(F)(F)F)n2)no1,?,-3.9%,?,1.2,7.4%
COc1cc(OC)cc(C(=O)Nc2cc(NC(=O)c3ccco3)ccc2OC)c1,-4.1,10.5%,20.6µM*,2.0,2.2%
C1CCN2C[C@@H]3C[C@@H](CN4CCCC[C@H]34)[C@H]2C1,/,-0.4%[2.98 µM],/,1.9,-0.1%[17 µM]
CCc1cc(=O)oc2cc(OCC(=O)N3CCC(C(=O)O)CC3)ccc12,6.2,21.7%,28.0%,-73.1*,-2.9%
